Our source for the outcome and AC50 values is PubChem BioAssay (EPA / NIEHS).

Several values for one entry are separate records, joined by “and”; a condition that tells them apart may be missing. Equal values may be shown once. Activity calls are given as the source filed them. Rule for the calls: active = hit-call score of the fitted dose curve at least 0.9, where 1 is the maximum; inactive = score below 0.9.

The test can be described thus: APR_HepG2_MitoMass_1hr: Apredica 1-hour HepG2 Assay for Mitochondrial Mass (AID 2282674). The following applies: high-content imaging, actives raise or lower the signal. The procedure: APR_HepG2_1hr is a cell-based, multiplexed-readout assay that uses HepG2, a human liver cell line, with measurements taken at 1 hour after chemical dosing in a 384-well plate.APR_HepG2_MitoMass_1hr is one of 10 assay component(s) measured or calculated from the APR_HepG2_1hr assay. It is designed to make measurements of cell phenotype, a form of morphology reporter, as detected with fluorescence intensity signals by HCS Fluorescent Imaging technology.Data from the assay component APR_HepG2_MitoMass_1hr was analyzed into 1 assay endpoint. This assay endpoint, APR_HepG2_MitoMass_1hr, was analyzed with bidirectional fitting relative to DMSO as the negative control and baseline of activity. Using a type of morphology reporter, gain or loss-of-signal activity can be used to understand changes in the signaling. Furthermore, this assay endpoint can be referred to as a primary readout, because this assay has produced multiple assay endpoints where this one serves a signaling function. To generalize the intended target to other relatable targets, this assay endpoint is annotated to the cell morphology intended target family, where the subfamily is organelle conformation.
Cells were treated with dimethyl sulfoxide (DMSO) as a solvent control at a final concentration of 0.5% v/v or with compounds in DMSO with a resulting final DMSO concentration of 0.5% v/v. Compound treatment was done at concentrations of 0.39, 0.78, 1.56, 3.12, 6.24, 12.5, 25, 50, 100, and 200 uM in duplicate on each plate. Cells were treated with compounds for 1, 24, or 72 hr. Carbonyl […] m-chloro-phenylhydrazone (CCCP) and taxol were used as positive controls for mitochondrial function and cytoskeletal stability, respectively; DMSO served as the negative control for this experiment. Cells were fixed by the direct addition of 50 uL formaldehyde in Hank's Balanced Salt Solution (HBSS) to a final concentration of 3.7%. After incubation in the fixation medium for 30 min at room temperature (293-298 K), cells were rinsed twice with HBSS and treated with cell permeabilization buffer (16 uL of 0.5% Triton X-100) for 10 min at room temperature (293-298 K) before labeling. For mitochondrial membrane potential and mitochondrial measurements, pre-fixed cells were incubated with 50 uL of MitoTracker Red CMXRos (Invitrogen) at a concentration of 250 nM for 30 min before fixation. In the remaining cases, post-fixed cells were labeled by incubation with a multiplexed mixture of primary antibodies in HBSS for 60 min at room temperature (293-298 K) to detect immunoreactivity of c-Jun (1:500), phospho-histone H3 (1:100), phospho-histone H2A.x (1:200), p53 (1:400), alpha-tubulin (1:200) and Hoechst 33342 (2 ug/mL). Cells were labeled for multiplexed imaging on two separate plates: a) Hoechst 33342, MitoTracker Red, phospho-histone H3, and alpha-tubulin, and b) Hoechst 33342, phospho-histone H2A.x, and c-Jun. A final rinse with HBSS (50 uL) was performed before analysis. The primary and secondary antibodies for the proteins were phospho-histone H3 (rabbit anti-phospho-histone H3 and FITC-donkey anti-rabbit IgG), phospho-histone H2A.x (mouse anti-phospho-histone H2A.x and FITC-donkey anti-mouse IgG), c-Jun (rabbit anti-phospho-c-Jun and Cy3-donkey anti-rabbit IgG), p53 (sheep anti-p53 and Cy5-donkey anti-sheep IgG), alpha-tubulin (mouse anti-alpha-tubulin and Cy5-donkey anti-mouse IgG). These antibodies are available as the CellCiphr HepG2 assay kit (Millipore).Digital images of each well were captured using a Cellomics ArrayScan VTI (Thermo Scientific Cellomics) (0.8 NA objective, 0.63x optical coupler, and XF-93 filter set) at 20x magnification. The images were acquired using the autofocus feature of the ArrayScan instrument, which entails the following steps. First, the camera focuses on channel 1 (Hoechst 33342), where nuclei are identified. Second, a Z offset of 1 um is used for capturing mitochondria (MitoTracker Red). Third, a Z offset of -2 um is used for capturing the cytoskeleton (tubulin). […]
Take `O=C(Nc1ccccc1)Nc1ccnc(Cl)c1`: the outcome was inactive.

As for `CCOC(=O)CC(SP(=S)(OC)OC)C(=O)OCC` (stereo not given), the outcome was inactive.

In the case of `CC1=C(C(=O)Nc2ccccc2)SCCO1`, the compound was called inactive.

As to `CO/C=C(/C(=O)OC)c1ccccc1Oc1cc(Oc2ccccc2C#N)ncn1`, the compound was called inactive.

As to `CCCC1COC(Cn2cncn2)(c2ccc(Cl)cc2Cl)O1` (stereo not given), the compound was called inactive.

On to `CC(Oc1ccc(Cl)cc1Cl)C(=O)O` (stereo not given), for which the compound was classed as inactive.

Take `CCNc1nc(Cl)nc(NC(C)C)n1`: the compound was classed as inactive.

For `CCON=C(CC)C1=C(O)CC(c2c(C)cc(C)cc2C)CC1=O` (stereo not given), the compound was called inactive.

As for `CCCCNC(=O)n1c(NC(=O)OC)nc2ccccc21`, the outcome was inactive.

Consider `O=C(O)COc1nc(Cl)c(Cl)cc1Cl`, for which the result was inactive.

Consider `Cc1ccc(-c2c(Cl)nc(C#N)n2S(=O)(=O)N(C)C)cc1`, for which the call was inactive.

For `COC(=O)N(OC)c1ccccc1COc1ccn(-c2ccc(Cl)cc2)n1`, the outcome was inactive.

On to `COC(=O)c1ccccc1C(=O)OC`, for which the compound was classed as inactive.

For `N#CC(CCc1ccc(Cl)cc1)(Cn1cncn1)c1ccccc1` (stereo not given), the compound was classed as inactive.

Consider `CCCCOC(=O)c1ccccc1C(=O)OCCCC`, for which the result was inactive.

With `OC(c1ccc(Cl)cc1)(c1cncnc1)c1ccccc1Cl` (stereo not given), the result was inactive.

With `CCOc1cc(Oc2ccc(C(F)(F)F)cc2Cl)ccc1[N+](=O)[O-]`, the call was inactive.

As to `CCCCNC(=O)OCC#CI`, the AC50 is 47.8 µM (active) and 60.6 µM (active).

Take `Cc1c(F)c(F)c(COC(=O)C2C(/C=C(\Cl)C(F)(F)F)C2(C)C)c(F)c1F` (stereo not given): the compound was called inactive.

On to `CC(C)(C)c1ccc(CSc2cnn(C(C)(C)C)c(=O)c2Cl)cc1`, for which the call was inactive.

With `CON(C)C(=O)Nc1ccc(Cl)c(Cl)c1`, the compound was called inactive.

Regarding `COc1nc(C)nc(NC(=O)NS(=O)(=O)c2ccccc2CCC(F)(F)F)n1`, the compound was classed as inactive.

With `COC(=O)C(C)Oc1ccc(Oc2ccc(Cl)cc2Cl)cc1` (stereo not given), the compound was called inactive.

`CN(C)C(=S)SSC(=S)N(C)C`: the result was inactive.

Consider `CCOC(=O)C(Cl)Cc1cc(-n2nc(C)n(C(F)F)c2=O)c(F)cc1Cl` (stereo not given), for which the compound was classed as inactive.

On to `CCOP(=S)(OCC)SCn1c(=O)oc2cc(Cl)ccc21`, for which the compound was classed as inactive.

Turning to `CNC(=S)S`, the outcome was inactive.

As to `COP(N)(=O)SC` (stereo not given), the compound was classed as inactive.

Consider `COP(=S)(OC)Oc1nc(Cl)c(Cl)cc1Cl`, for which the call was inactive.

For the compound `CC(C)Oc1cc(-n2nc(C(C)(C)C)oc2=O)c(Cl)cc1Cl`, the compound was classed as inactive.

Consider `C=CCC1=C(C)C(OC(=O)C2C(C=C(C)C)C2(C)C)CC1=O` (stereo not given), for which the call was inactive.

As for `N#Cc1cc(Br)c(O)c(Br)c1`, the result was inactive.

Consider `COC(=O)C=C(C)OP(=O)(OC)OC`, for which the call was inactive.

Regarding `Cc1cc(Cl)ccc1OCC(=O)O`, the result was inactive.

Regarding `CCCCC(CC)COC(=O)c1ccccc1C(=O)OCC(CC)CCCC` (stereo not given), the outcome was inactive.

Turning to `N#Cc1nn(-c2c(Cl)cc(C(F)(F)F)cc2Cl)c(N)c1S(=O)C(F)(F)F` (stereo not given), the outcome was inactive.

Regarding `Oc1ccccc1-c1ccccc1`, the compound was called inactive.

As for `CC1COC(Cn2cncn2)(c2ccc(Oc3ccc(Cl)cc3)cc2Cl)O1` (stereo not given), the compound was classed as inactive.

For `O=C(O)c1nc(Cl)ccc1Cl`, the result was inactive.

Regarding `COc1nc(C)nc(NC(=O)NS(=O)(=O)c2ccccc2Cl)n1`, the compound was called inactive.
